Among the test systems are NCI-H23 lung; NCI-H226 lung; NCI-H322M lung; HOP-62 NSCLC; NCI-H460 lung; HOP-92 NSCLC; NCI-H522 lung; A549/ATCC NSCLC; 786-0 renal; COLO 205 colon; DU-145 prostate; K-562 leukemia; MALME-3M melanoma; MDA-MB-231 breast; RXF 393 renal; SF-268 CNS; SF-295 CNS; SF-539 CNS; UACC-257 melanoma; M14 melanoma.
Assay in all cases: NCI-60 one-dose screen, 48 h (100 = growth as untreated, 0 = no growth, -100 = all killed)
Settings in all cases: 10 µM unless noted

The record followed here is PubChem BioAssay (NCI).

About 83,000 compounds went through this panel and 20% of them were active in at least one assay; those are over-represented in the sample as a whole.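 How to read the values: 0–100, growth inhibition (40 = 60% inhibited); 0, no net growth; -100 to 0, cell death (-40 = 40% of starting cells died; -100 = all dead).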 Unmarked numbers belong to inactive results. Calls of active or inactive are those of the source. The calls were made as follows: active = growth percent below 10; inactive = the rest.

For the compound `COc1cc2c(cc1OC)CC[N+](CCC[N+](C)(C)C)=C2`, the growth in the assay on NCI-H23 lung was 106%; in the assay with NCI-H226 lung it was 104%; with NCI-H322M lung, 88.6%; in the assay with HOP-62 NSCLC it was 84%; with NCI-H460 lung, 109%; in the assay on HOP-92 NSCLC, 96.1%. The growth with NCI-H522 lung is 80.3%; in the assay on A549/ATCC NSCLC, 97.4%; in the assay with 786-0 renal, 96.2%; with COLO 205 colon, 108%; with DU-145 prostate, 108%; in the assay on K-562 leukemia, 111%. Further, the growth in the assay with MALME-3M melanoma is 89%; in the assay with MDA-MB-231 breast, 115%; with RXF 393 renal it was 113%; in the assay with SF-268 CNS, 91.7%; in the assay with SF-295 CNS it was 97%; in the assay on SF-539 CNS, 98%. Besides, the growth in the assay on UACC-257 melanoma was 100%; with M14 melanoma, 91.7%.

For `Nc1ncc(-c2ccc3ncnc(N4CCc5cc(F)c(Cl)cc54)c3c2)cn1`, the growth was 58.8% in the assay with NCI-H23 lung; 33.6% in the assay on NCI-H226 lung; 25.1% in the assay with NCI-H322M lung; 28.7% in the assay on HOP-62 NSCLC; 38.8% in the assay on NCI-H460 lung; 11.5% in the assay on HOP-92 NSCLC. The growth in the assay on NCI-H522 lung is 44.1%; in the assay on A549/ATCC NSCLC, 28.5%; in the assay with 786-0 renal, 26%; in the assay on COLO 205 colon, 51.5%; with DU-145 prostate it was 33.4%; in the assay on K-562 leukemia, 61.4%. Further, the growth in the assay with MALME-3M melanoma was 53.6%; with MDA-MB-231 breast, 30%; with RXF 393 renal, 1.88% (active); in the assay with SF-268 CNS it was 39.8%; in the assay on SF-295 CNS, 56.2%; in the assay on SF-539 CNS it was 48.5%. Also, the growth is 67.6% in the assay with UACC-257 melanoma and 61.1% in the assay on M14 melanoma.

On to `C=C(CNCCO)[C@@H]1CC[C@]2(CO)CC[C@]3(C)[C@H](CC[C@@H]4[C@@]5(C)CCC(NCCO)C(C)(C)[C@@H]5CC[C@]43C)[C@@H]12` (stereo not given in full), for which the growth in the assay on NCI-H23 lung is 95.5%; with NCI-H226 lung it was 96.5%; with NCI-H322M lung it was 89.2%; in the assay on HOP-62 NSCLC, 93.4%; in the assay with NCI-H460 lung, 50.3%; in the assay with HOP-92 NSCLC it was 65.5%. Further, the growth in the assay with NCI-H522 lung is 66.6%; with A549/ATCC NSCLC, 61.4%; with 786-0 renal, 67.4%; in the assay on COLO 205 colon, 62.5%; in the assay on DU-145 prostate, 79.2%; in the assay with K-562 leukemia, 0.374% (active). The growth with MALME-3M melanoma was 61.8%; with MDA-MB-231 breast, 51.4%; with RXF 393 renal, 57.4%; in the assay on SF-268 CNS it was 69.1%; with SF-295 CNS, 80.8%; with SF-539 CNS it was 70.8%. Moreover, the growth with UACC-257 melanoma is 77.9%; with M14 melanoma, 14.3%.

With `Cc1ccc(C(=O)Nc2ccc(CN3CCN(C)CC3)c(C(F)(F)F)c2)cc1C#Cc1cnc(N)c2ccccc12`, the growth with NCI-H23 lung was -46% (active); in the assay with NCI-H226 lung, 21.6%; in the assay on NCI-H322M lung it was 17%; with HOP-62 NSCLC, 15%; in the assay on NCI-H460 lung, -86.8% (active); with HOP-92 NSCLC it was -14.8% (active). Moreover, the growth is -44.3% (active) in the assay with NCI-H522 lung; -65.7% (active) in the assay on A549/ATCC NSCLC; -77.4% (active) in the assay on 786-0 renal; -66.3% (active) with COLO 205 colon; -89.3% (active) in the assay on DU-145 prostate; -23.5% (active) in the assay on K-562 leukemia. For the same compound, the growth in the assay with MALME-3M melanoma is -59.9% (active); with MDA-MB-231 breast, -63.4% (active); with RXF 393 renal, -75.5% (active); with SF-268 CNS it was 1.65% (active); in the assay with SF-295 CNS, -35.9% (active); in the assay with SF-539 CNS, -84.8% (active). Further, the results for the growth in the assay on UACC-257 melanoma and with M14 melanoma were -50.3% (active) and -76.7% (active), respectively.

With `Cc1ccc(Nc2cc(N)nc(N)n2)cc1`, the growth was 91.4% in the assay on NCI-H23 lung; 110% in the assay with NCI-H226 lung; 98.5% in the assay on NCI-H322M lung; 101% with HOP-62 NSCLC; 101% with NCI-H460 lung; 90% with HOP-92 NSCLC. Moreover, the growth is 94.3% in the assay on NCI-H522 lung; 97.3% with A549/ATCC NSCLC; 99.6% with 786-0 renal; 105% with COLO 205 colon; 107% in the assay with DU-145 prostate; 87.9% in the assay on K-562 leukemia. For the same compound, the growth is 102% with MALME-3M melanoma; 108% in the assay with MDA-MB-231 breast; 114% with RXF 393 renal; 93.4% in the assay on SF-268 CNS; 103% in the assay on SF-295 CNS; 112% in the assay on SF-539 CNS. For the same compound, the growth in the assay with UACC-257 melanoma is 110%; in the assay with M14 melanoma, 104%.

With `N#C/C(=C/C=C/c1ccccc1)S(=O)c1ccccc1` (stereo not given), the growth is -36.6% (active) in the assay with NCI-H23 lung; 12% with NCI-H226 lung; 10.4% with NCI-H322M lung; -25.6% (active) in the assay on HOP-62 NSCLC; -30% (active) in the assay on NCI-H460 lung; -58.5% (active) in the assay with HOP-92 NSCLC. Moreover, the growth in the assay on NCI-H522 lung was -68.3% (active); with A549/ATCC NSCLC it was 2.3% (active); with 786-0 renal it was -89.7% (active); in the assay on COLO 205 colon it was -56.4% (active); in the assay on DU-145 prostate, -89.5% (active); with K-562 leukemia, 5.48% (active). Besides, the growth is -30.2% (active) in the assay on MALME-3M melanoma; -54.2% (active) in the assay with MDA-MB-231 breast; -84% (active) with RXF 393 renal; -31.3% (active) in the assay on SF-268 CNS; -28.8% (active) in the assay on SF-295 CNS; -74.5% (active) in the assay with SF-539 CNS. Moreover, the growth in the assay on UACC-257 melanoma was -33.9% (active); in the assay with M14 melanoma, -55.5% (active).

For `CCOC(=O)/C(=C\c1ccccc1Cl)P(=O)(OCC)OCC`, the growth with NCI-H23 lung is 46.6%; in the assay with NCI-H226 lung, 66.4%; with NCI-H322M lung, 75.4%; in the assay with HOP-62 NSCLC it was 118%; in the assay with NCI-H460 lung, 61.9%; with HOP-92 NSCLC, 60%. The growth in the assay with NCI-H522 lung was 34%; in the assay on A549/ATCC NSCLC, 64.9%; with 786-0 renal it was 75.8%; in the assay on COLO 205 colon it was 52.9%; with DU-145 prostate, 36%; in the assay with K-562 leukemia, 28.6%. In addition, the growth with MALME-3M melanoma was 71.2%; in the assay on MDA-MB-231 breast it was 71%; in the assay with RXF 393 renal, 42.8%; in the assay on SF-268 CNS it was 63.2%; with SF-295 CNS it was 96.7%; in the assay with SF-539 CNS, 48.2%. The growth in the assay on UACC-257 melanoma is 61.9%; in the assay on M14 melanoma it was 56.6%.

As for `CC(=O)[C@H]1CC[C@]2(C)[C@@H]1CC[C@@H]1[C@@]3(C)C/C(=C/c4cccnc4)C(=O)C(C)(C)[C@@H]3CC[C@]12C`, the growth with NCI-H23 lung is 78.2%; in the assay on NCI-H226 lung, 81.1%; with NCI-H322M lung, 91.6%; with HOP-62 NSCLC it was 115%; in the assay on NCI-H460 lung it was 67.3%; with HOP-92 NSCLC, 48.8%. For the same compound, the growth is 68% with NCI-H522 lung; 65.9% with A549/ATCC NSCLC; 121% in the assay on 786-0 renal; 64.2% in the assay on COLO 205 colon; 85.3% with DU-145 prostate; 30.3% in the assay with K-562 leukemia. Besides, the growth with MALME-3M melanoma was 82.6%; in the assay on MDA-MB-231 breast, 83.9%; in the assay on RXF 393 renal, 97.7%; with SF-268 CNS, 79.7%; in the assay with SF-295 CNS it was 89.8%; in the assay on SF-539 CNS it was 97.6%. In addition, the growth was 63.4% in the assay with UACC-257 melanoma and 71.8% in the assay with M14 melanoma.
